# Data reported in PubChem BioAssay AID1240 (Sanford-Burnham Center for Chemical Genomics, 2008).
# Screen size: about 50,000 compounds; about 800 (1.6%) showed an effect of 50% or more. Shown is part of a subset that was picked to be rich in strong results.
# Target: Bcl-2-like protein 10 (Homo sapiens) (UniProt Q9HD36)
# Experiment: Phenotype converters, Bcl-B/TR3 peptide binding displacement, primary biochemical FP (AID 1240);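 note: 0% = Bcl-B with tracer peptide and DMSO and 100% = tracer peptide lacking Bcl-B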
# Details: GST-Bcl-B / FITC-TR3 peptide fluorescence polarization; stronger effect = higher value; compound at 3.75 mg/L
# Bcl-2-like protein 10 (Homo sapiens), sequence (Q9HD36 whole entry, looked up): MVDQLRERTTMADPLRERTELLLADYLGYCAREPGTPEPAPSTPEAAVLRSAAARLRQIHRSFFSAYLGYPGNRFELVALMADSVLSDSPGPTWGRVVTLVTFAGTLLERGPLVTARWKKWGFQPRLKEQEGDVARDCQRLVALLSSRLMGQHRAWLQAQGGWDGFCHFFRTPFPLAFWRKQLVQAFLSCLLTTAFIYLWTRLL
row,Compound,displacement [%]
1,CCC(=O)Nc1ccc2oc(-c3ccccc3Br)nc2c1,8.7
2,C=CCN1C(=O)/C(=C\c2ccc(-c3ccc(C(=O)OCC)cc3)o2)SC1=S,90.3
3,Cc1[nH]c(=O)c(C(=O)/C=C/c2cccs2)c2c1CCCC2,119
4,COc1ccc(C2CC(O)C(C)C(c3ccc(OC)cc3)N2)cc1 (centres undefined),7.8
5,O=C(Nc1ccc2c(c1)Cc1ccccc1-2)c1ccncc1,-3.2
6,COc1cc(C=O)ccc1OC(C)c1ccccc1 (centres undefined),1.1
7,Cc1nn(-c2ccccc2)c2sc(C(=O)N/N=C/c3cc4c(cc3[N+](=O)[O-])OCO4)cc12,-1.4
8,Cc1ccsc1/C=C(\C#N)c1nc(-c2ccc3c(c2)OCO3)cs1,-27
9,Cc1ccc(/C=C2\SC(N3CCC(C)CC3)=NC2=O)cc1,-15
10,CSc1ccc(/C=C(/C#N)C(=O)Nc2cccc(Br)c2)cc1,80.3
11,C/C(=N/NC(=O)COc1cccc(Cl)c1)c1ccccc1O,9.1
12,CCOc1cc(C=C2C(=O)NC(=O)NC2=O)ccc1OCc1cccc2ccccc12,58.6
13,O=c1[nH]c(=O)n(-c2ccccc2Cl)c(O)c1C=Nc1ccc(Cl)cc1,18.6
14,COC(=O)CN1C(=O)/C(=C/c2ccc(OCc3ccc(Cl)cc3)c(OC)c2)SC1=S,87.2
15,CCN(CC)CCCCOc1ccc(Cl)cc1C,-7.4
16,COc1ccc(/C=C2/Sc3ccccc3C2=O)cc1[N+](=O)[O-],-5.3
17,COc1ccccc1N1C(=O)/C(=C/c2ccc(N(C)C)cc2)SC1=S,-8.2
18,Cc1ccc(S(=O)(=O)Nc2ccccc2C(O)C[N+](=O)[O-])cc1 (centres undefined),-4.2
19,COc1ccc(C2C(C(C)=O)=C(O)C(=O)N2c2nc3ccccc3s2)cc1OC (centres undefined),-10.4
20,O=C1S/C(=C\c2ccc(-c3ccc([N+](=O)[O-])cc3)o2)C(=O)N1c1ccccc1,70.2
21,CC(C)C1=NN2C(=N)/C(=C/c3ccc(-c4ccc([N+](=O)[O-])cc4)o3)C(=O)N=C2S1,111
22,CCn1cc(/C=C2\C(=O)NC(=O)N(c3ccccc3)C2=O)c2ccccc21,25.2
23,COC(=O)C1C(=O)N(C)C(c2ccccc2)C1C(=O)OC (centres undefined),8.4

row,Compound,displacement [%]
1,CC(=O)n1cc(/C=C2\Sc3ccccc3C2=O)c(-c2ccccc2)n1,145
2,O=C(COc1ccccc1)Nc1ccc2nn(-c3ccc(Cl)cc3)nc2c1,6.3
3,O=C/C(=C\Nc1ccc(S(=O)(=O)CCO)cc1)c1nc2ccccc2o1,9.7
4,O=C(Nc1ccc(-c2nc3ncccc3o2)cc1)c1ccc(Br)o1,-1.9
5,O=c1c2c(nc3cc(-c4ccc(I)cc4)[nH]n13)CCS2,97.5
6,CCOC(=O)c1c(NC=O)sc2c1CCC2,-2.1
7,O=c1oc2ccccc2cc1-c1nc2ccccc2s1,-1
8,CCOC(=O)C1=C(O)/C(=C/c2ccc(Cl)cc2)SC1=Nc1ccc([N+](=O)[O-])cc1,-7.6
9,Cc1ccc(CNS(=O)(=O)c2ccccc2[N+](=O)[O-])cc1,5.2
10,O=C(Nc1ccccc1F)c1ccc(CSc2ccc(Cl)cc2)cc1,6
11,COc1ccccc1/C=C/C(=O)c1ccc(F)cc1,-0.2
12,Cc1cc(OCC(=O)Nc2ccc(Nc3ccccc3)cc2)ccc1Br,1.1
13,CCN(CC)CCN1C(=O)C(O)=C(C(=O)/C=C/c2ccccc2)C1c1ccc(Br)cc1 (centres undefined),11.4
14,NC1=NC(=O)/C(=C/c2ccc(Cl)cc2)S1,57.4
15,O=c1c(-c2nc3ccccc3s2)coc2cc(OCc3ccc([N+](=O)[O-])cc3)ccc12,6.2
16,COc1ccc(C(=O)/C=C/c2ccc(/C=C/C(=O)c3ccc(OC)cc3)cc2)cc1,19.1
17,O=C(CC1Nc2ccccc2NC1=O)Nc1cccc(C(=O)O)c1 (centres undefined),-2.4
18,CCOc1ccc(N2C(=O)S/C(=C\c3ccc(OC)cc3)C2=O)cc1,13.2
19,CCOc1ccc(/C=C2\C(=O)NC(=O)N(c3ccccc3C)C2=O)cc1Cl,0.3
20,O=C(Nc1ccc(Cl)c(-c2nc3ccccc3o2)c1)c1cccc(F)c1,-5.1
21,Cc1ccsc1/C=C(/C#N)c1nc(-c2ccc(-c3ccccc3)cc2)cs1,3.1
22,O=c1c2ccccc2nc(/C=C/c2c[nH]c3ccccc23)n1-c1cccc([N+](=O)[O-])c1,-2.2
23,O=C1/C(=C/c2cccc(Br)c2)SC(=S)N1Cc1ccco1,3.6

row,Compound,displacement [%]
1,O=C(/C=C/c1ccc(-c2cccc(C(F)(F)F)c2)o1)c1ccc(F)cc1,-28.8
2,O=C(Nc1ccc(-c2nc3ccccc3c(=O)o2)cc1)c1cccc([N+](=O)[O-])c1,-5.5
3,CC(C)NC(=O)C1CC1(c1ccccc1)c1ccccc1 (centres undefined),4.7
4,N#C/C(=C\c1ccc(O)cc1)c1nc(-c2ccc(-c3ccccc3)cc2)cs1,21.6
5,CCCOC(=O)c1c(NC(=O)c2c(-c3ccccc3)noc2C)sc2c1CCCCC2,-7.2
6,N#CC(C#N)=Cc1ccc(-c2ccc(S(N)(=O)=O)cc2)o1,-0.4
7,N#C/C(=C\c1c[nH]c2ccccc12)C(=O)Nc1ccc(F)cc1,15.3
8,O=c1oc2ccccc2nc1/C=C(\O)c1cccs1,61.3
9,COc1cccc(C2C(C(=O)Nc3ccccc3)=C(C)N=c3s/c(=C\c4sccc4C)c(=O)n32)c1 (centres undefined),46.7
10,Cc1ccc(OCc2nnc(NC(=O)Nc3cccc(Cl)c3)s2)cc1C,14.2
11,CN1C(=O)NC(=O)/C(=C\c2cc(Cl)c(OCC(=O)O)c(Cl)c2)C1=O,-3.5
12,COc1cccc(NC(=O)CCN2C(=O)/C(=C/c3ccc(C)cc3)SC2=S)c1,39.1
13,Cc1ccsc1/C=C(/C#N)c1nc(-c2ccc(Cl)cc2)cs1,81.1
14,Cc1ccc(N2C(=O)NC(=O)/C(=C\c3ccc(-c4ccc([N+](=O)[O-])cc4Cl)o3)C2=O)cc1,87.2
15,CC(=O)Oc1ccc2c(C)c(C)c(=O)oc2c1,6.4
16,O=C(N/N=C/c1cccs1)C1CC(=O)N(c2ccc(Cl)cc2)C1 (centres undefined),-9.3
17,COC(=O)C1=C(C)N(C)C(C)=C(C(=O)OC)C1c1ccc(Br)cc1,-10.8
18,CCN1C(=O)/C(=C\c2cccc(OCc3cccc4ccccc34)c2)SC1=S,4.6
19,O=C1S/C(=C/c2ccc(Cl)c(Cl)c2)C(=O)N1c1ccccc1,17.9
20,O=C(c1ccccc1)c1ccc(N=Cc2ccc([N+](=O)[O-])s2)cc1,8.8
21,CC1=C(C(=O)OC2CCCCC2)C(c2ccc(Br)cc2)NC(=O)N1 (centres undefined),17.5
22,O=c1c(-c2ccccc2)coc2cc(OCc3ccccc3Cl)ccc12,20.7
23,Cc1oc2c(CN(CC(C)C)CC(C)C)c(O)ccc2c(=O)c1-c1nc2ccccc2s1,12.7
